p53null 32C kill = kills p53 null cells at the permissive temperature; 55,000 tested, 0.62% active; H1299-neo p53 null cells, ATP luminescence, 24 h, 32C; Potency, µM (series often up to 46.1 µM), inactives show top-dose activity change, negative = cytotoxicity, most hits filed as cytotoxic;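 also: 0% = DMSO only and -100% = full killing by 100 µM tamoxifen; nearly all actives have a fitted effect of over 55% in size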
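ATP-content luminescence in p53-null H1299-neo cells after 24 h compound exposure (up to 46 uM) at 32C permissive temperature; 0% and 100% killing set by DMSO and 100 uM tamoxifen; Hill-equation AC50.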
NTMT1 inh = NTMT1 methyltransferase inhibition | Q9BV86 | NTMT1 MTase-Glo SAH luminescence, purified enzyme | Potency, µM (series often up to 114 µM), without a hit: top-dose activity change, negative = inhibition, usual class: inhibitors | 59,000 tested, 2.5% active;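 also: plate controls were DMSO vehicle for no effect and no enzyme for full effect; nearly all actives have a fitted effect of over 65% in size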
FH mod = Identification of activators of human fumarate hydratase by quantitative high-throughput screening; FH coupled MDH/diaphorase resazurin fluorescence, 15 min; Potency, µM (series often up to 79.9 µM), without a hit: at the highest dose activity change, negative = inhibition, hits mostly inhibitors; 54,000 tested, 0.22% active; AID 1347055, 2019; also: the screen sought activators but most active calls are inhibition curves; nearly all actives have a fitted effect of over 45% in size
Target sequence (P07954 whole entry, looked up): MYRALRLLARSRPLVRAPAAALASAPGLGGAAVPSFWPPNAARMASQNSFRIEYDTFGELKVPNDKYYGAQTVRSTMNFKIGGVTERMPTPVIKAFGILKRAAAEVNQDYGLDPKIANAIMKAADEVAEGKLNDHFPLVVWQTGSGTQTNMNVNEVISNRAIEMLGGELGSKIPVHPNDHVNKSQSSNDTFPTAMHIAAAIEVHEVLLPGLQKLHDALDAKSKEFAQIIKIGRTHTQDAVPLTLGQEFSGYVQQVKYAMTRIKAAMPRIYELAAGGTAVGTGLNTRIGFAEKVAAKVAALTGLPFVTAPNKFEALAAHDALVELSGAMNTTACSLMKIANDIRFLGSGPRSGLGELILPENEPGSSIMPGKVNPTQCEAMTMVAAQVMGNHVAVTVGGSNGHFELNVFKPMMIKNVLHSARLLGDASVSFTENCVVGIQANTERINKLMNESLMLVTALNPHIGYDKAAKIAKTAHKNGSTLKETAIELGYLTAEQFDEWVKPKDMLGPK
OvCa metastasis = blocks SKOV3ip1 adhesion and invasion in omental model; SKOV3ip1-GFP adhesion/invasion on 3D omental model, fluorescence; Potency, µM (series often up to 45.8 µM), without a hit: top-dose activity change, negative = inhibition, most hits filed as inhibitors; 46,000 tested, 0.1% active;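 also: plate controls were DMSO wells for no effect and tomatine positive control wells for full effect; nearly all actives have a fitted effect of over 65% in size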
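qHTS, 4-pt dose (0.36-46 umol/L); SKOV3ip1-GFP, 1,200 cells/well, no FBS; primary omental fibroblast/mesothelial co-culture 48 h pre-grown; 2 h RT + 16 h 37 C; PBS wash, 4% PFA; GFP count 488/509 nm.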
p53null 39C tox = p53 null cell cytotoxicity, nonpermissive temperature; H1299 p53-null (neo) cells, 39C, ATPlite viability, 24 h; Potency, µM (doses to about 46.1 µM), inactives show top-dose activity, negative = cell killing, most hits filed as cytotoxic; 55,000 tested, 0.97% active; AID 904;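 also: 0% = DMSO only and -100% = full killing by 100 µM tamoxifen; nearly all actives have a fitted effect of over 50% in size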
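Following overnight plating at 37C (600 cells/well), H1299-neo or H1299-p53A138V cells are dosed up to 46 uM. Incubation lasts 24 hr at 39C before ATP detection.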
The depositor's hits bear a star; i = inactive; ? = inconclusive; . = not tested or not shown; ! = not confirmed by another sample; [ ] = remark or other dose. This excerpt belongs to a sample that is enriched for hits. Calls follow the shape of the dose curve; as a rule, active = well fitted curve in the direction sought with a large enough effect; inconclusive = small, poorly fitted or top-dose-only effect, or another doubt; inactive = no such curve, though single readings can be large; an effect the other way counts as inactive or inconclusive. Unless noted, % is scaled to controls: 0 for no effect and ±100 for the full control effect; potency is read from the fitted curve at half-maximal effect.

SMILES	p53null 32C kill	NTMT1 inh	FH mod	OvCa metastasis	p53null 39C tox
O=C(Nc1cc(Oc2cc(F)c(NC(=O)C3(C(=O)Nc4ccc(F)cc4)CC3)cc2F)ccn1)C1CC1	.	20.9%	-2.0%	.	.
Cc1ccc(-n2ncc3c(NC4CCCCC4)ncnc32)cc1C	-16.2%	17.9%	-5.4%	29.1%	-4.0%
CC(C)c1c(C(=O)Nc2ccccc2)c(-c2ccccc2)c(-c2ccc(F)cc2)n1CC[C@@H](O)C[C@@H](O)CC(=O)O	.	35.5µM*!	2.6%[20.6 µM]	.	.
CCOC(=O)c1cccc(Nc2cc(-c3ccccc3)ncn2)c1	?	?	?	-8.7%	-4.6%
COc1ccccc1-c1cc(Nc2cccc(CS(N)(=O)=O)c2)ncn1	.	35.5µM*	7.2%	.	.
CCC(C)CNCC(=O)N1CCC2SC=CC2C1COc1cccc(C)c1 (centres undefined)	.	-6.1%[57.5 µM]	0.7%	.	.
Cn1nc(-c2ccc(C(=O)Nc3cccc(C(F)(F)F)c3)cc2)c2ccccc2c1=O	-15.0%	12.6%	-3.0%	i	-19.4%
CCOc1ccc2nc3cc(N)ccc3c(N)c2c1	.	20µM*	-9.7%[53.3 µM]	.	.
O=C(Nc1cccc(-c2nc3ncccc3o2)c1)c1ccc(-c2cccc(Cl)c2Cl)o1	12.6µM*	.	.	?	10µM*
Nc1ncnc2c1ncn2[C@@H]1O[C@H](CO)C(O)[C@H]1O (some centres undefined)	.	.	-8.6%[53.3 µM]	.	.
COc1ccc(CNC(=O)C2CCCN(c3nnc(C)c4c(C)n(-c5ccc(C)cc5)nc34)C2)cc1 (centres undefined)	-0.7%	79.4µM*	-28.1%	-28.7%	3.5%
CCCCC(=O)N1CCC(C(=O)Nc2ccc([S+](=O)([O-])Nc3nccs3)cc2)CC1	.	-2.5%	.	.	.
COc1ccc2cc1Oc1cc3c(cc1OC)CC[N+](C)(C)[C@H]3Cc1ccc(cc1)Oc1c(OC)c(OC)cc3c1[C@@H](C2)[N+](C)(C)CC3	.	12.6µM*	-6.3%[53.3 µM]	.	.
Cc1ccc(CNC(=O)C(C)n2nc(C)c3sc4ccccc4c3c2=O)cc1 (centres undefined)	-19.3%	-3.9%	-11.3%	7.5%	?
CCc1ccc(CNC(=O)C2CCCN(c3nnc(C)c4c(C)n(-c5ccc(OC)cc5)nc34)C2)cc1 (centres undefined)	25.1µM*	?	-24.0%	?	?
CC(=O)Nc1ccc(NC(=O)CCc2c(C)nc3c(c(C)nn3-c3ccc(C)cc3)c2C)cc1	-0.8%	-12.6%	-11.4%	-10.1%	6.31µM*
Cc1ccc2ncnc(NCCC(=O)O)c2c1	4.7%	.	.	.	17.3%
O=C(NCCN1CCCCC1)c1ccc(Cn2c(SCc3ccccc3)nc3cccnc32)cc1	15.8µM*	39.8µM*	-11.8%	?	12.6µM*
CCCNS(=O)(=O)Nc1ncnc(OCCOc2ncc(Br)cn2)c1-c1ccc(Br)cc1	.	8.57µM*!	-2.7%[53.3 µM]	-13.2%	.
C=CCn1c(=O)c2cnc(Nc3ccc(N4CCN(C)CC4)cc3)nc2n1-c1cccc(C(C)(C)O)n1	.	39.8µM*!	?	4.7%	.
Oc1ccc(CNc2cc(C(F)(F)F)ccn2)c2cccnc12	.	-5.5%[57.5 µM]	.	.	.
CCOc1ccc(Nc2c(S(=O)(=O)c3ccccc3)cnc3ccc(F)cc23)cc1	35.0%	-24.7%	-22.1%	-5.6%	86.5%
Cc1ccc(-c2cc(C(=O)Nc3ccc(Cl)cc3)c3ccccc3n2)cc1C	.	9.6%	.	.	.
CCCN(CCC)CCNC(=O)c1cc(-c2ccc(Br)s2)nc2ccccc12	6.3%	-3.4%	-34.6%	?	-18.7%
CCS(=O)(=O)N1CCc2cc(C(=O)Nc3ccc(Br)cc3F)ccc21	-9.3%	89.1µM*	-6.0%	7.3%	-6.4%
SMILES	p53null 32C kill	NTMT1 inh	FH mod	OvCa metastasis	p53null 39C tox
COc1ccc2cc1Oc1ccc(cc1)CC1c3cc(c(OC)cc3CCN1C)Oc1c(OC)c(OC)c(OC)c3c1C(C2)N(C)CC3 (centres undefined)	.	39.8µM*	-5.0%[53.3 µM]	.	.
CCCCCCNC(=O)CCc1c(C)nc2nc(-c3cc(OC)cc(OC)c3)nn2c1C	-4.8%	89.1µM*	-6.4%	8.6%	-22.8%
COc1ccc(S(=O)(=O)N2CCc3cccc(-c4ccncc4)c32)cc1	.	0.2%	.	.	.
Cc1ccc(OCCn2c(CCNC(=O)CCc3ccccc3Br)nc3ccccc32)cc1	.	5.0%	.	.	.
CC(NCCCc1cccc(C(F)(F)F)c1)c1cccc2ccccc12 (centres undefined)	.	3.5%[29.8 µM]	1.1%[53.3 µM]	.	.
CCC1CCCN(C(=O)CC(c2ccc3c(c2)OCO3)c2c(O)cc(OC)cc2OC)C1 (centres undefined)	.	26.8%	.	.	.
CCN1CCN(c2nc3c(S(=O)(=O)c4ccc(C)cc4)nnn3c3ccsc23)CC1	2.2%	79.4µM*	3.5%	i	-4.0%
O=C(O)CNC(=O)c1nc(Cl)c2ccccc2c1O	.	10.4%	.	.	.
C=C(C)[C@H]1C[C@@H](O)C(=C)CC[C@@H](O)C(=C)[C@@H](O)C1	.	16.1%[57.5 µM]	-1.6%	.	.
S=c1nc[nH]c2nc[nH]c12	.	25.1µM*!	-8.1%[53.3 µM]	3.3%	.
Nc1ccc(C(=O)O)c(O)c1	.	35.5%[57.5 µM]	-7.2%[53.3 µM]	.	.
COc1ccc(-n2ncc3c(NC4CCCC4)ncnc32)cc1	5.01µM*	-23.8%	-26.5%	-0.2%	7.6%
CC(C)c1ccc2c(c1)C(=O)CC1[C@@](C)(C(=O)O)CCC[C@]21C (some centres undefined)	.	-17.5%[29.8 µM]	25.0%[53.3 µM]	.	.
CS(=O)c1ccc(-c2nc(-c3ccc(F)cc3)c(-c3ccncc3)[nH]2)cc1 (centres undefined)	.	35.5µM*	7.5%	29.5%[92.2 µM]	.
CC(CC1c2ccccc2CCc2ccccc21)CN(C)C (centres undefined)	.	12.6µM*	0.0%[53.3 µM]	.	.
Cc1ccc(Nc2nccc(N(C)c3ccc4c(C)n(C)nc4c3)n2)cc1S(N)(=O)=O	.	15.8µM*!	6.5%	34.6%	.
CN(CC[C@@H](Oc1ccc(C(F)(F)F)cc1)c1ccccc1)CC(=O)O	.	.	-12.3%[53.3 µM]	.	.
CC(=O)N[C@H]1CSSC[C@@H](C(N)=O)NC(=O)[C@H](C(C)C)NC(=O)[C@H](C)NC(=O)[C@H](Cc2cnc[nH]2)NC1=O	.	8.8%	.	.	.
COc1ccccc1C(=O)Oc1c(Sc2ccccc2)c(C)nn1C(C)(C)C	?	-3.3%	-40.2%	-4.9%	12.6µM*

Compound activity from PubChem BioAssay.
